According to PubChem BioAssay AID1159580 (chemical genetic matrix, 2015):
“And” between values parts separate entries of the source, which are not always exact repeats. Equal values may be shown once. Screen size: about 5,500 compounds; about 2,000 (36%) were called active. Not shown: some 18% with an inconclusive outcome. Cut-off read from the data, not from the text of the source: active = normalized growth mostly below about 0.91 (no sharp cut-off); inconclusive = no clear call, values can overlap the other calls; inactive = mostly above about 0.92. The list shows a part of the results.

Assay: chemical genetic growth profiling, strain panel (AID 1159580);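 note: tested at 20 µM; growth read once vehicle control cultures reached saturation at 30 °C; 1 = growth at the plate median or of vehicle wells; lower values mean less growth of the strain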
Conditions: S. cerevisiae deletion strains, growth OD

Measured: normalized growth

CC1=C2C(=CO[C@H](C)[C@H]2C)C(=O)C(C(=O)O)=C1O
active: locus YHR079C, strain IRE1, stronger effect = lower value 0.794
inactive: locus YAL021C, strain ccr4, stronger effect = lower value 0.993 | locus YAL026C, strain drs2, stronger effect = lower value 0.982 | locus YAL030W, strain snc1, stronger effect = lower value 0.977 | locus YBL061C, strain skt5, stronger effect = lower value 0.977 | locus YBR009C, strain hhf1, stronger effect = lower value 0.975 | locus YBR021W, strain FUR4, stronger effect = lower value 0.995 | locus YBR023C, strain chs3, stronger effect = lower value 0.97 | locus YBR171W, strain sec66, stronger effect = lower value 0.981 | locus YBR229C, strain ROT2, stronger effect = lower value 0.978 | locus YBR231C, strain swc5, stronger effect = lower value 0.979 | locus YBR279W, strain paf1, stronger effect = lower value 0.989 | locus YCL011C, strain gbp2, stronger effect = lower value 0.975 | locus YCL016C, strain dcc1, stronger effect = lower value 0.967 | locus YCL029C, strain bik1, stronger effect = lower value 0.986 | locus YCL061C, strain MRC1, stronger effect = lower value 0.967 | locus YCL069W, strain vba3, stronger effect = lower value 0.991 | locus YCR088W, strain abp1, stronger effect = lower value 0.973 | locus YDL005C, strain med2, stronger effect = lower value 0.971 | locus YDL035C, strain GPR1, stronger effect = lower value 0.995 | locus YDL040C, strain nat1, stronger effect = lower value 0.98 | locus YDL074C, strain BRE1, stronger effect = lower value 0.996 | locus YDL101C, strain DUN1, stronger effect = lower value 0.989 | locus YDL134C, strain PPH21, stronger effect = lower value 0.996 | locus YDL185W, strain tfp1, stronger effect = lower value 0.991 | locus YDL192W, strain arf1, stronger effect = lower value 0.983 | locus YDR001C, strain nth1, stronger effect = lower value 0.98 | locus YDR069C, strain doa4, stronger effect = lower value 0.976 | locus YDR101C, strain arx1, stronger effect = lower value 0.983 | locus YDR137W, strain rgp1, stronger effect = lower value 0.912 | locus YDR150W, strain NUM1, stronger effect = lower value 0.981 | locus YDR159W, strain sac3, stronger effect = lower value 0.957 | locus YDR162C, strain NBP2, stronger effect = lower value 0.978 | locus YDR195W, strain ref2 0.969 | locus YDR297W, strain sur2, stronger effect = lower value 0.989 | locus YDR318W, strain mcm21, stronger effect = lower value 0.989 | locus YDR334W, strain swr1, stronger effect = lower value 0.991 | locus YDR335W, strain msn5, stronger effect = lower value 0.994 | locus YDR388W, stronger effect = lower value 0.979 | locus YDR392W, strain spt3, stronger effect = lower value 0.821 | locus YDR502C, strain sam2, stronger effect = lower value 0.971 | locus YEL003W, strain gim4, stronger effect = lower value 0.988 | locus YEL037C, strain rad23, stronger effect = lower value 0.997 | locus YEL061C, strain CIN8 (second series), stronger effect = lower value 0.99 | locus YEL061C, strain CIN8, stronger effect = lower value 0.979 | locus YER015W, strain faa2, stronger effect = lower value 0.98 | locus YER016W, strain bim1, stronger effect = lower value 0.976 | locus YER110C, stronger effect = lower value 0.985 | locus YER111C, strain swi4, stronger effect = lower value 0.983 | locus YER155C, strain BEM2 (second series), stronger effect = lower value 0.938 | locus YER155C, strain BEM2, stronger effect = lower value 0.982 | locus YER167W, strain BCK2, stronger effect = lower value 0.969 | locus YFR010W, strain ubp6, stronger effect = lower value 0.991 | locus YGL078C, strain dbp3, stronger effect = lower value 0.987 | locus YGL086W, strain mad1, stronger effect = lower value 0.96 | locus YGL167C, strain pmr1, stronger effect = lower value 0.963 | locus YGL173C, strain kem1, stronger effect = lower value 0.983 | locus YGL227W, strain vid30, stronger effect = lower value 0.989 | locus YGL240W, strain doc1, stronger effect = lower value 0.97 | locus YGL248W, strain PDE1, stronger effect = lower value 0.991 | locus YGL253W, strain hxk2, stronger effect = lower value 1.01 | locus YGR135W, strain pre9, stronger effect = lower value 0.999 | locus YGR229C, strain SMI1, stronger effect = lower value 0.989 | locus YGR252W, strain gcn5, stronger effect = lower value 1.06 | locus YHR013C, strain ard1, stronger effect = lower value 0.94 | locus YHR027C, strain rpn1, stronger effect = lower value 0.977 | locus YHR079C, strain IRE1 (second series), stronger effect = lower value 0.985 | locus YHR094C, strain hxt1, stronger effect = lower value 0.975 | locus YHR129C, strain ARP1, stronger effect = lower value 0.982 | locus YHR142W, strain chs7, stronger effect = lower value 1.01 | locus YHR200W, strain rpn10, stronger effect = lower value 0.989 | locus YIL066C, strain RNR3, stronger effect = lower value 0.995 | locus YIL073C, strain SPO22, stronger effect = lower value 0.993 | locus YIL125W, strain kgd1, stronger effect = lower value 0.965 | locus YIR030C, strain dcg1, stronger effect = lower value 0.976 | locus YJL092W, strain hpr5, stronger effect = lower value 0.989 | locus YJL095W, strain BCK1 (second series), stronger effect = lower value 0.974 | locus YJL115W, strain asf1, stronger effect = lower value 0.987 | locus YJL129C, strain trk1, stronger effect = lower value 0.927 | locus YJL134W, strain LCB3, stronger effect = lower value 0.975 | locus YJL154C, strain vps35, stronger effect = lower value 0.993 | locus YJL164C, strain tpk1, stronger effect = lower value 0.974 | locus YJL166W, strain qcr8, stronger effect = lower value 0.983 | locus YJL168C, strain set2, stronger effect = lower value 0.98 | locus YJL187C, strain SWE1 (second series), stronger effect = lower value 0.995 | locus YJL187C, strain SWE1, stronger effect = lower value 0.979 | locus YJR043C, strain POL32, stronger effect = lower value 1.02
0.977 (inactive) and 0.85 (active): locus YHR030C, strain SLT2, stronger effect = lower value
0.947 (inactive) and 0.851 (active): locus YJL095W, strain BCK1, stronger effect = lower value
